Laboratory results: PubChem BioAssay (NCI)
The panel holds about 83,000 compounds, 20% with a hit somewhere; the sample as a whole holds those more often.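 Assay: single dose, 48 h. Readout: percent growth (0 = no net growth; negative = cell death). Active: <10.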 Unmarked numbers belong to inactive results. Activity calls are given as the source filed them.

These compounds were tested on M14 melanoma (assay: NCI-60 one-dose screen, 48 h (100 = growth as untreated, 0 = no growth, -100 = all killed)). Conditions: 10 µM unless noted.
Description: Growth inhibition of the M14 human tumor cell line is measured as a screen for anti-cancer activity. Cells are grown in 96 well plates and exposed to the test compound for 48 hours. Compounds are tested at a single concentration, which is 10^-5 M for most compounds. The reported endpoint is percent growth (GI% or GIPRCNT), where numbers from 0 - 100% represent growth inhibition, and numbers from -100% - 0 represent cell death. For example, a value of 40 represents 60% growth inhibition. A value of 0 means no net growth occurred over the course of the experiment. A value of -40 indicates 40% of cells at the beginning of the experiment died by the end of the experiment. A value of -100 means all cells are dead at the end of the experiment.
NCI-60 Human Tumor Cell Lines Screen was performed using the standard one-dose NCI protocol, which is described in more detail at https://dtp.cancer.gov/discovery_development/nci-60/default.htm.
Compounds with GIPRCNT values below 10 were considered active. Activity score was based on GIPRCNT using the following formula: […]
Score is 0 for GIPRCNT values of 100 or above, 50 for GIPRCNT values of 0, and 100 for GIPRCNT values of -100.

Q: Which growth does the source give for `CCOC(=O)c1c(NC(=O)c2cccc(C(F)(F)F)c2)sc2c1CCC(=O)C2` here?
A: 42.7%

Q: `CC(O)c1cccc(/C(N)=N/C(N)=N/c2nc3ccccc3s2)c1` (stereo not given) was tested. Which growth did it give?
A: 94.4%

Q: For `Oc1[nH]c2ccc(Cl)cc2c1N=Nc1nc(N=Nc2c(O)[nH]c3ccc(Cl)cc23)nc(N2CCCCC2)n1`, which growth is on record?
A: 81.1%

Q: `Clc1ccc2[nH]cc(-c3cncn3CCc3ccc4c(c3)OCO4)c2c1` was tested. Which growth did it give?
A: 78.8%

Q: For `COC(=O)c1cccc(NC2=C(Cl)C(=O)C(C)=C(C)C2=O)c1`, which growth is on record?
A: 92.3%

Q: How did the growth turn out when `CN1CCN(Cc2ccc(NC(=O)c3cncc(C#Cc4cnc5ccc(N6CCOCC6)nn45)c3)cc2C(F)(F)F)CC1` was run?
A: -74.4% (active)

Q: `Cc1csc(/N=C(N)/N=C(\N)c2cccnc2)n1` was tested. Which growth did it give?
A: 51.6%

Q: For `O=C1Nc2ccccc2/C1=N\c1nnc(-c2ccccc2)o1`, which growth is on record?
A: 95.9%

Q: For `Clc1cccc(/C=N/Nc2nc(N/N=C/c3cccc(Cl)c3)nc(N3CCCCC3)n2)c1`, which growth is on record?
A: 95.3%

Q: `O=C(CCCCCC/C=C\c1csc(Br)n1)NO` was tested. Which growth did it give?
A: 93.9%

Q: For `OCC(Nc1ncnc2ccc(-c3cnc4cnccn34)cc12)c1ccccc1` (stereo not given), which growth is on record?
A: 93.3%

Q: Which growth does the source give for `C(=N\Nc1nc(N/N=C/c2ccc3c(c2)OCO3)nc(N2CCCCC2)n1)/c1ccc2c(c1)OCO2` here?
A: 97.3%

Q: Which growth does the source give for `O=C(COc1ccc(/C=C2\C(=O)Nc3cc(Cl)ccc32)cc1)Nc1ccc(Cl)cc1` here?
A: 22.1%

Q: `COc1cc2oc(-c3cccc(NC(=O)c4cccc([N+](=O)[O-])c4)c3)cc(=O)c2c(OC)c1OC` was tested. Which growth did it give?
A: 83.8%

Q: `O=C1CSC(c2cn(-c3ccccc3)nc2-c2ccc(Cl)cc2)N1c1ccccc1` (stereo not given) was tested. Which growth did it give?
A: 99.3%

Q: How did the growth turn out when `CCN(CC)c1ccc(/C=N/NC(=O)c2ccc(NS(C)(=O)=O)cc2)c(O)c1` was run?
A: 0.206% (active)

Q: How did the growth turn out when `O=C1[C@@H]2Cc3c([nH]c4ccccc34)[C@@H](c3ccc(Cl)cc3)N2C(=O)CN1C1CCN(Cc2c(F)cccc2F)CC1` was run?
A: 14.4%

Q: For `CN1CCN(Cc2ccc(NC(=O)c3cncc(C#Cc4cnc5ccc(OCCCS(C)(=O)=O)nn45)c3)cc2C(F)(F)F)CC1`, which growth is on record?
A: -78.9% (active)

Q: `Cc1nc(/N=C(N)/N=C(\N)c2cccc(Br)c2)sc1C` was tested. Which growth did it give?
A: 47.1%

Q: How did the growth turn out when `COc1ccc2c(c1)c(-c1nnc(N)nc1-c1c[nH]c3ccc(F)cc13)cn2C` was run?
A: 32.8%

Q: For `CN1CCN(Cc2ccc(NC(=O)c3cncc(C#Cc4cnc5ccc(N)nn45)c3)cc2C(F)(F)F)CC1`, which growth is on record?
A: -1.8% (active)

Q: For `O=C(/C=C/c1ccc(F)cc1)Nc1cccc2cccnc12`, which growth is on record?
A: 98.5%

Q: For `Cc1ccc(NC(=O)/C=C/c2ccc(OCCCOc3ccc4c(C)cc(=O)oc4c3)cc2)cc1`, which growth is on record?
A: 88.3%

Q: For `CCCCCCN1C=C/C(=C\C(=O)n2ccc3ccccc32)c2ccccc21`, which growth is on record?
A: 78.5%

Q: How did the growth turn out when `CC(C)(C)Nc1nc2c(OCCc3ccccc3)cccn2c1-c1cccc(Oc2ccccc2)c1` was run?
A: 18%

Q: Which growth does the source give for `Cc1ccc(S(=O)(=O)NCCCNc2nc(Nc3ccc(N4CCN(C)CC4)cc3)nc3ccsc23)cc1` here?
A: -69.6% (active)

Q: Which growth does the source give for `C/C(=N\NC(N)=S)c1nnn(-c2ccc([N+](=O)[O-])cc2)c1C` here?
A: 99.5%

Q: For `C=C(C)[C@@H]1CC[C@]2(C(=O)N3CCN(C)CC3)CC[C@]3(C)[C@H](CC[C@@H]4[C@@]5(C)CC[C@H](OP(=O)(OCC)OCC)C(C)(C)[C@@H]5CC[C@]43C)[C@@H]12`, which growth is on record?
A: 102%

Q: `Brc1ccc2[nH]cc(-c3nn4cc(-c5nccs5)nc4s3)c2c1` was tested. Which growth did it give?
A: 13.3%

Q: With `CCC1=Cc2c(OC)cccc2OC12C=Cc1c(OC)cccc1O2` (stereo not given) as the compound, how does the growth read?
A: 6.53% (active)

Q: How did the growth turn out when `C1=CC(c2nn3c(-c4ccccc4)nnc3s2)=Cc2ccccc2O1` was run?
A: 65%

Q: `COc1ccc2c(c1)c(-c1nn3cc(-c4ccncc4)nc3s1)cn2C` was tested. Which growth did it give?
A: 107%

Q: `C#C[C@]1(O)CC[C@H]2[C@@H]3CC=C4c5sc(Nc6cc(Cl)ccc6OC)nc5CC[C@]4(C)[C@H]3CC[C@@]21C` was tested. Which growth did it give?
A: -51.7% (active)

Q: How did the growth turn out when `O=C(O)CC1CCN(c2ccc3nnc(Cl)n3n2)CC1` was run?
A: 94.6%

Q: For `Cc1ccc2c(n1)C(=O)C(Cl)=C(Nc1cc(C(F)(F)F)cc(C(F)(F)F)c1)C2=O`, which growth is on record?
A: 89.9%

Q: For `O=C(CCCCCCNC(=O)C(O)(O)C(F)(F)F)Nc1ccc(Br)cc1`, which growth is on record?
A: 25.1%

Q: With `COc1ccc(/C=N/N=C(/c2ccccc2)c2ccc3nc(-c4ccc(Cl)cc4)[nH]c3c2)cc1` as the compound, how does the growth read?
A: 75.3%

Q: For `CC(=O)OC[C@@]12Oc3c(cccc3-c3ccc(O)c4c3O[C@]3(COC(C)=O)C(=C4O)C(=O)C[C@H](C)[C@@H]3OC(C)=O)C(O)=C1C(=O)C[C@H](C)[C@@H]2OC(C)=O`, which growth is on record?
A: 21.8%

Q: `Cc1ccc2c(n1)C(=O)C(Cl)=C(Nc1cccc(C(=O)OC(C)(C)C)c1)C2=O` was tested. Which growth did it give?
A: 96.5%

Q: For `CCOC(=O)c1cccnc1Nc1ccc(NC(=O)Nc2ccc(Cl)c(C(F)(F)F)c2)cc1`, which growth is on record?
A: 42.7%
